Reference: PubChem BioAssay (NCATS)
Records with an inconclusive call do not appear. Activity calls are given as the source filed them. Unless noted, calls follow the shape of the dose curve; as a rule, active = well fitted curve in either direction with a large enough effect (not every such curve was filed as active); inconclusive = small, poorly fitted or top-dose-only effect, or another doubt; inactive = flat fitted curve, though single readings scatter.

Columns and labels:
[1] = target: Lysosomal acid glucosylceramidase (Homo sapiens) (UniProt P04062); experiment: Glucocerebrosidase-p2 (AID 348; in the data active = potency below about 10 µM; also: potency is read from the fitted curve at half-maximal effect); conditions: purified GBA, blue fluorogenic substrate, 40 min
Chain of Lysosomal acid glucosylceramidase (Homo sapiens) (P04062 whole entry, looked up): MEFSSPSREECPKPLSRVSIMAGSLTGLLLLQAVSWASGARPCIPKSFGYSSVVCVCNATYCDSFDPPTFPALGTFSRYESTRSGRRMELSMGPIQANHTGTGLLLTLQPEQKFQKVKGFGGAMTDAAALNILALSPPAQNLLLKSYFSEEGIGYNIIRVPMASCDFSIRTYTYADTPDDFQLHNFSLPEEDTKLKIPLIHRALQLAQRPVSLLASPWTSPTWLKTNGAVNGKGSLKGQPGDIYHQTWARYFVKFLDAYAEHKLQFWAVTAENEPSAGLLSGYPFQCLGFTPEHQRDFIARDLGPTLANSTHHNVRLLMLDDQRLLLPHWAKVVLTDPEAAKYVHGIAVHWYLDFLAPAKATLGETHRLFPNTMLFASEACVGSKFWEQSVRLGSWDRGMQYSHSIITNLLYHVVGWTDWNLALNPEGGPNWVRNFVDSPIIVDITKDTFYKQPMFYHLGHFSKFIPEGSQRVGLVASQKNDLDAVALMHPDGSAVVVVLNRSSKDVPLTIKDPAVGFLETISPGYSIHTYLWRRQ
How it was run: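 Compounds titrated from 0.6 nM upwards against 0.2 nM enzyme in pH 5.9 citric acid/KH2PO4, taurocholate, tween-20; blue fluorogenic substrate 80 uM, 40 min room temperature, stopped and read Ex 365/Em 440 for AC50.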

[2] = AP1 Signaling Pathway (AID 357); conditions: ME-180 AP-1-bla reporter, EGF-induced, beta-lactamase ratio, 5 h; at 7.69 µM (top of the series) unless noted;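 also: ME-180 reporter cells stimulated with EGF at its EC50 level; % is scaled to controls: 0 for no effect and ±100 for the full control effect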
How it was run: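 First, ME-180 AP-1-bla cells were cultured overnight at 37 °C in low-serum Opti-MEM. Next, titrated compounds with EC50 EGF were incubated 5 hours. Finally, CCF4 was added for 2.5 hours and the 460/530 nm ratio recorded.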

[3] = NFAT Signaling Pathway (AID 444); conditions: Jurkat NFAT-bla M1, carbachol, beta-lactamase ratio, 5 h; at 7.69 µM (top of the series) unless noted;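 also: carbachol stimulus at about its EC50 of 1 µM final; % is scaled to controls: 0 for no effect and ±100 for the full control effect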
How it was run: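 Jurkat cells carrying an NFAT-driven β-lactamase reporter and co-transfected muscarinic M1 receptor were treated with compound plus carbachol (1 uM final, an EC50 level) for 5 h at 37 °C. CCF4 loading followed for 1 h at RT; 460/530 nm ratio gave %activity.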

[4] = Stat Signaling Pathway (AID 446); conditions: ME-180 SIE beta-lactamase reporter, IL-6 stimulated, 5 h; at 7.69 µM (top of the series) unless noted;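 also: ME-180 cervical cancer cells given 40 pM IL-6 alongside compound; SIE-controlled beta-lactamase reporter measured as 460/530 nm FRET emission ratio; % is scaled to controls: 0 for no effect and ±100 for the full control effect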
How it was run: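 ME-180 cells carrying a SIE-driven beta-lactamase reporter are stimulated with 40 pM IL-6 for 5 h at 37C in the presence of compound. The 460/530 nm FRET substrate ratio is read after 2.5 h at RT. Data are normalised to 300 pM IL-6 and to 125 nM JAK inhibitor controls.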

[5] = target: Glucocorticoid receptor (Homo sapiens) (UniProt P04150); experiment: GR-GFP Redistribution (AID 450;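 active = compounds whose dose series gives a full or clear partial fitted curve of increased nuclear translocation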; also: potency is read from the fitted curve at half-maximal effect); conditions: U2OS GR-GFP nuclear translocation, laser cytometry, 2 h
Chain of Glucocorticoid receptor (Homo sapiens) (P04150 whole entry, looked up, the tested form may be a part): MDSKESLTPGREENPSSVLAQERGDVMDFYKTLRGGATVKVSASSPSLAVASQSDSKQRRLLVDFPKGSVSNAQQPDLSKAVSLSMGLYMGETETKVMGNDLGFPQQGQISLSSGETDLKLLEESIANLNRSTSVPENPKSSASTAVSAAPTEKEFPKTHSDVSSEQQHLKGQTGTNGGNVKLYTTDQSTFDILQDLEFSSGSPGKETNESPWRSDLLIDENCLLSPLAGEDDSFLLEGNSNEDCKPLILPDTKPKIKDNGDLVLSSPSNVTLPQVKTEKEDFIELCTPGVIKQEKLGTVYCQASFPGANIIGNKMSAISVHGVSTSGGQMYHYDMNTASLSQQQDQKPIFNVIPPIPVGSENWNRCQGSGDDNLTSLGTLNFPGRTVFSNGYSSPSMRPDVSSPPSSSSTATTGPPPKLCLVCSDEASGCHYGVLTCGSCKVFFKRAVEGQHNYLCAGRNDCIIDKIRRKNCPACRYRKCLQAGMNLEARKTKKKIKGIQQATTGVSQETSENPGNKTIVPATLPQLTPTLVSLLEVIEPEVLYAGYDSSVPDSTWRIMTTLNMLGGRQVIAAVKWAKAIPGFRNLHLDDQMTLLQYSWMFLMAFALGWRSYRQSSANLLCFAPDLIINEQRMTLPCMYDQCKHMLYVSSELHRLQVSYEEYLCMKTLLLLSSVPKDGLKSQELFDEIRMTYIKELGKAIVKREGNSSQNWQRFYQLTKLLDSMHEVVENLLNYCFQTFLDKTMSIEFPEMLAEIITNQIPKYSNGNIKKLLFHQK

[6] = target: Glucocorticoid receptor (Homo sapiens) (UniProt P04150); experiment: GR-EFC Redistribution (AID 451; calls by dose curve; also: potency is read from the fitted curve at half-maximal effect); conditions: CHO-K1 GR-EFC translocation, beta-gal luminescence, 2 h
How it was run: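 CHO-K1 cells stably expressing nuclear-localized β-gal enzyme acceptor and GR fused C-terminally to the enzyme donor fragment; ligand-driven nuclear translocation restores β-gal by complementation. Compounds titrated up to 46 uM final, 2 h at 37 °C; luminescence read.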

[7] = target: Mitogen-activated protein kinase 10 (Mus musculus) (UniProt Q61831); experiment: JNK3 AlphaScreen Assay (AID 530); conditions: JNK3 lysate, c-Jun phosphorylation; series mostly up to 11.4 µM;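 also: kinase came from lysate of stimulated human HepG2 cells; signal reports phosphorylation of biotinylated GST-cJun 1-79 at Ser73 with 10 µM ATP; % is scaled to controls: 0 for no effect and ±100 for the full control effect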
How it was run: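 Inhibitors reduce antibody binding to phosphorylated biotin-cJun, lowering AlphaScreen luminescence. Lysates from HepG2 cells pre-activated by IL-1beta plus TNF-alpha supplied JNK3; compounds were titrated.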

[8] = target: 3',5'-cyclic-AMP phosphodiesterase 4B (Homo sapiens) (UniProt Q07343); experiment: qHTS Assay for Inhibitors of PDE-IV (AID 607; active = well fitted activation curve with a large enough effect in the main read-out, with a control signal flat, not every such curve was filed as active; also: % of control where 0% means no effect); conditions: HEK293 ACTOne CNG channel cells, membrane potential fluorescence; series mostly up to 22.9 µM
Chain of 3',5'-cyclic-AMP phosphodiesterase 4B (Homo sapiens) (Q07343 whole entry, looked up): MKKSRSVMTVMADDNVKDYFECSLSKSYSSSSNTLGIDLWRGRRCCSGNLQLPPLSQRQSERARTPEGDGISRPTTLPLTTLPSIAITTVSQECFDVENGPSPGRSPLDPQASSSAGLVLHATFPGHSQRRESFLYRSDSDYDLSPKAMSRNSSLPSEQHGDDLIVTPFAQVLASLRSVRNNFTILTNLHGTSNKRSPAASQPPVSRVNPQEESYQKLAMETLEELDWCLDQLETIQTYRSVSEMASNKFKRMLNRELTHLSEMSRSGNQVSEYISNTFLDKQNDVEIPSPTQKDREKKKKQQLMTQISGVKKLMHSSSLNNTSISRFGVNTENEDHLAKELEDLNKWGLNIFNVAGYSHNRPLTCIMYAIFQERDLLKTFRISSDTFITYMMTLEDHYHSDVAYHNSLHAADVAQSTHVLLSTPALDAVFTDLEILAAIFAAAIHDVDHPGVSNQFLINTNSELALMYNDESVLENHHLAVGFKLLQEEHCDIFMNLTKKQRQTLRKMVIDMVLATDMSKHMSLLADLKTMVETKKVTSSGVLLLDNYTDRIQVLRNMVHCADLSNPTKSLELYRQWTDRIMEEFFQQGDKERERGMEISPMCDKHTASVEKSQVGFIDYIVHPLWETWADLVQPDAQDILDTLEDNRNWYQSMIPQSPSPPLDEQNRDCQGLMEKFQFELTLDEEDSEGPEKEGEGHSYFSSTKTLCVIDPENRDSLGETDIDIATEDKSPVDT
How it was run: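 HEK293 ACTOne cells with CNG channel (1000/well), endogenous PDE4; membrane potential dye, compounds up to 22.9 uM final. Fluorescence Ex 535/Em 590; RO 20-1724 (100 uM final) as reference.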

C[N+](C)(C)c1ncnc2c1ncn2[C@@H]1C[C@H](O)[C@@H](CO)O1
inactive: Potency [1] > 11.4 µM | activity change, negative = inhibition [2] 2.41% | activity change, negative = inhibition [3] 9.78% | activity, negative = inhibition [4] 3.06% | Potency [5] > 46 µM | Potency [6] > 9.22 µM | Potency [7] | Potency [8]

O=C(Nc1ccc(-c2cn3ccccc3n2)cc1)c1cc(Br)ccc1O
inactive: Potency [1] > 11.4 µM | activity change, negative = inhibition [2] -0.171% | activity change, negative = inhibition [3] 1.22% | activity, negative = inhibition [4] -0.935% | Potency [5] > 46 µM | Potency [6] > 9.22 µM | Potency [7] | Potency [8]

C[C@H](NCCN(C)C)[C@@H]1CCC2C3CCc4cc(O)ccc4[C@H]3CCC21C (stereo partly specified)
inactive: Potency [1] > 11.4 µM | activity change, negative = inhibition [2] 3.21% | activity change, negative = inhibition [3] -1% | activity, negative = inhibition [4] -5.94% | Potency [5] > 46 µM | Potency [6] > 9.22 µM | Potency [7] | Potency [8]

Cc1c(-c2nc(N)nc(C3CC3)c2C)nc(N)nc1C1CC1
inactive: Potency [1] > 11.4 µM | activity change, negative = inhibition [2] 2.87% | activity change, negative = inhibition [3] 4.67% | activity, negative = inhibition [4] 5.17% | Potency [5] > 46 µM | Potency [6] > 9.22 µM | Potency [7] | Potency [8]

C/C(=N/NS(=O)(=O)c1ccc(C)cc1)P(=O)(O)O
inactive: Potency [1] > 11.4 µM | activity change, negative = inhibition [2] 1.2% | activity change, negative = inhibition [3] 7.41% | activity, negative = inhibition [4] 6.08% | Potency [5] > 46 µM | Potency [6] > 9.22 µM | Potency [7] | Potency [8]

N=C(N)SCCON1C(=O)c2ccccc2C1=O
inactive: Potency [1] > 11.4 µM | activity change, negative = inhibition [2] 5.96% | activity change, negative = inhibition [3] -3.83% | activity, negative = inhibition [4] -5.8% | Potency [5] > 46 µM | Potency [6] > 9.22 µM | Potency [7] | Potency [8]

CC1(C)N=C(N)N=C(N)N1c1cccc(OCc2cccc(N)c2)c1
inactive: Potency [1] > 11.4 µM | activity change, negative = inhibition [2] 11.8% | activity change, negative = inhibition [3] -27.5% | activity, negative = inhibition [4] -3.01% | Potency [5] > 46 µM | Potency [6] > 9.22 µM | Potency [7] | Potency [8]

Cc1ccn2c(CCc3nnc4cc(C)ccn34)nnc2c1
inactive: Potency [1] > 11.4 µM | activity change, negative = inhibition [2] 2.24% | activity change, negative = inhibition [3] 11% | activity, negative = inhibition [4] -6.72% | Potency [5] > 46 µM | Potency [6] > 9.22 µM | Potency [7] | Potency [8]

CCOC(=O)[C@]1(CC(=O)O)CCCC1=O
inactive: Potency [1] > 11.4 µM | activity change, negative = inhibition [2] -0.0726% | activity change, negative = inhibition [3] -7.19% | activity, negative = inhibition [4] -19.1% | Potency [5] > 46 µM | Potency [6] > 9.22 µM | Potency [7] | Potency [8]

NC(=S)N/N=C\c1c[nH]c2ccccc12
inactive: Potency [1] > 11.4 µM | activity change, negative = inhibition [2] 2.82% | activity change, negative = inhibition [3] -6% | activity, negative = inhibition [4] 13.8% | Potency [5] > 46 µM | Potency [6] > 9.22 µM | Potency [7] | Potency [8]

CN1CCN(c2ncc3nc(CCc4ccccc4)c(=O)n(CCC#N)c3n2)CC1
inactive: Potency [1] > 11.4 µM | activity change, negative = inhibition [2] -1.24% | activity change, negative = inhibition [3] -8.66% | activity, negative = inhibition [4] -3.93% | Potency [5] > 9.22 µM | Potency [6] > 46 µM | Potency [7] | Potency [8]

O=C(O)c1ccccc1-c1ccccc1C(=O)Nc1ccc2c(c1)[nH]c(=O)c1ccccc12
inactive: Potency [1] > 11.4 µM | activity change, negative = inhibition [2] -4.06% | activity change, negative = inhibition [3] 1.08% | activity, negative = inhibition [4] -25.4% | Potency [5] > 46 µM | Potency [6] > 9.22 µM | Potency [7] | Potency [8]

Cn1c(=S)c2[nH]c(SCCN3C(=O)c4ccccc4C3=O)nc2n(C)c1=O
inactive: Potency [1] > 11.4 µM | activity change, negative = inhibition [2] 0.578% | activity change, negative = inhibition [3] -4.22% | activity, negative = inhibition [4] 2.07% | Potency [5] > 46 µM | Potency [6] > 9.22 µM | Potency [7] | Potency [8]

NCCOC[C@H](N)C(=O)O
inactive: Potency [1] > 11.4 µM | activity change, negative = inhibition [2] 3.26% | activity change, negative = inhibition [3] 11.6% | activity, negative = inhibition [4] -1.46% | Potency [5] > 46 µM | Potency [6] > 9.22 µM | Potency [7] | Potency [8]

CCC(=O)[C@@H](c1ccccc1)c1ccccn1
inactive: Potency [1] > 11.4 µM | activity change, negative = inhibition [2] 10.3% | activity change, negative = inhibition [3] -5.51% | activity, negative = inhibition [4] 0.735% | Potency [5] > 46 µM | Potency [6] > 9.22 µM | Potency [7] | Potency [8]

NC(N)=N[C@H](CC(=O)O)c1ccccc1
inactive: Potency [1] > 11.4 µM | activity change, negative = inhibition [2] 5.91% | activity change, negative = inhibition [3] 1.32% | activity, negative = inhibition [4] 3.35% | Potency [5] > 46 µM | Potency [6] > 9.22 µM | Potency [7] | Potency [8]

CN(C)c1ccc2nc3c(C(=O)O)cc(=O)c(O)c-3oc2c1
inactive: Potency [1] > 11.4 µM | activity change, negative = inhibition [2] -7.19% | activity change, negative = inhibition [3] 4.18% | activity, negative = inhibition [4] -14.8% | Potency [5] > 46 µM | Potency [6] > 9.22 µM | Potency [7] | Potency [8]

C[C@H](CCC(=O)NN)[C@@H]1CC[C@@H]2[C@H]3CC[C@H]4C[C@@H](O)CC[C@@]4(C)[C@@H]3CC[C@]21C
inactive: Potency [1] > 11.4 µM | activity change, negative = inhibition [2] 12.8% | activity change, negative = inhibition [3] 17% | activity, negative = inhibition [4] -5.92% | Potency [5] > 46 µM | Potency [6] > 9.22 µM | Potency [7] | Potency [8]

S=C1NCN2CCN(CC2)CNC(=S)C(=S)NCN2CCN(CC2)CNC1=S
inactive: Potency [1] > 11.4 µM | activity change, negative = inhibition [2] 3.32% | activity change, negative = inhibition [3] -3.6% | activity, negative = inhibition [4] 3.07% | Potency [5] > 46 µM | Potency [6] > 9.22 µM | Potency [7] | Potency [8]

C#CCOC(=O)[C@H](N)CC(N)=O
inactive: Potency [1] > 11.4 µM | activity change, negative = inhibition [2] 0.665% | activity change, negative = inhibition [3] 13.9% | activity, negative = inhibition [4] -0.998% | Potency [5] > 46 µM | Potency [6] > 9.22 µM | Potency [7] | Potency [8]

COc1ccc(/C=N\NC(=O)O)cc1
inactive: Potency [1] > 11.4 µM | activity change, negative = inhibition [2] 7.79% | activity change, negative = inhibition [3] 19.9% | activity, negative = inhibition [4] 7.25% | Potency [5] > 46 µM | Potency [6] > 9.22 µM | Potency [7] | Potency [8]

O=C(O)c1ccncc1.O=C(O)c1ccncc1.[NH2-].[NH2-].[Pt]
inactive: Potency [1] > 11.4 µM | activity change, negative = inhibition [2] -4.3% | activity change, negative = inhibition [3] 8.19% | activity, negative = inhibition [4] 2.8% | Potency [5] > 46 µM | Potency [6] > 9.22 µM | Potency [7] | Potency [8]

C(=N/Nc1ccccn1)/c1cccnc1
inactive: Potency [1] > 11.4 µM | activity change, negative = inhibition [2] 3.9% | activity change, negative = inhibition [3] 5.25% | activity, negative = inhibition [4] 2.75% | Potency [5] > 46 µM | Potency [6] > 9.22 µM | Potency [7] | Potency [8]

O=C(O)C(=O)/C=C(\O)c1ccc(Br)cc1
inactive: Potency [1] > 11.4 µM | activity change, negative = inhibition [2] -0.263% | activity change, negative = inhibition [3] 12.1% | activity, negative = inhibition [4] 11.6% | Potency [5] > 46 µM | Potency [6] > 9.22 µM | Potency [7] | Potency [8]

COc1ccc(Oc2ncc3nc(-c4ccc(Cl)cc4)c(=O)n(CCC#N)c3n2)cc1
inactive: Potency [1] > 11.4 µM | activity change, negative = inhibition [2] -25.6% | activity change, negative = inhibition [3] 0.455% | activity, negative = inhibition [4] -7.87% | Potency [5] > 46 µM | Potency [6] > 46 µM | Potency [7] | Potency [8]

O=C1c2ccccc2[C@@H]([C@@H]2c3ccccc3C(=O)c3cc(Br)ccc32)c2ccc(Br)cc21
inactive: Potency [1] > 11.4 µM | activity change, negative = inhibition [2] -5.16% | activity change, negative = inhibition [3] -5.27% | activity, negative = inhibition [4] 8.23% | Potency [5] > 46 µM | Potency [6] > 9.22 µM | Potency [7] | Potency [8]

CN(C)Cc1cc(C(=O)O)cc(CN(C)C)c1O
inactive: Potency [1] > 11.4 µM | activity change, negative = inhibition [2] 4.91% | activity change, negative = inhibition [3] 3.37% | activity, negative = inhibition [4] -1.77% | Potency [5] > 46 µM | Potency [6] > 9.22 µM | Potency [7] | Potency [8]
